Results published in PubChem BioAssay (NCI).
The panel holds about 83,000 compounds, 20% with a hit somewhere; the sample as a whole holds those more often.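 Step 1: grow cells in 96-well plates. Step 2: add test compound at a single concentration. Step 3: incubate 48 h. Step 4: record percent growth.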 Values without a mark were called inactive. The source made the active and inactive calls. How the source made its calls: active means growth percent below 10; inactive means the rest.

tested on: MOLT-4 leukemia; assay: NCI-60 one-dose screen, 48 h (100 = growth as untreated, 0 = no growth, -100 = all killed); details: 10 µM unless noted

Compound	growth
COc1ccc(C(O)c2cc3c(N)c(C(=O)Nc4cccc(OC)c4)sc3nc2C)cc1 (stereo not drawn)	16.3%
CCN(CC)S(=O)(=O)c1cccc([N+](=O)[O-])c1	105%
CCOC(=O)C1CC(=O)c2cc(OC)c(OC)cc2C1 (stereo not drawn)	94.3%
c1ccc(CCSc2ncnc3nc[nH]c23)cc1	92.4%
O=S(=O)(NCCCNc1nccc(-c2c(-c3ccccc3)nc3occn23)n1)c1ccc(Cl)cc1	68.1%
Cc1nc2sc(C(=O)Nc3ccccc3)c(N)c2cc1C(=O)c1ccc(C(F)(F)F)cc1	108%
Nc1ncc(C#Cc2cncc(NC(=O)c3cccc(C(F)(F)F)c3)c2)c2cccnc12	36.8%
CCCCCCCCCCCCCCCC(=O)OC[C@@]1(O)C[C@@]23CC[C@@H]4C(C)(C)CCC[C@@]4(C)[C@@H]2CC[C@H]1C3	57.3%
CC1(C)CN(c2cnc(C(=O)Nc3cc(F)cc4cccnc34)cn2)CCN1	38.5%
O=S(=O)(NCCCNc1nccc(-c2c(-c3ccc(F)c(O)c3)nc3sccn23)n1)c1ccc(F)cc1	-3.88% (active)
CC1(C)CN(Cc2ccccc2)CCN1Cc1ccccc1	100%
COc1ccc(Cn2nc(-c3ccccc3)c3c2CCc2cnoc2-3)cc1	52.7%
O=C(Nc1ccc2ncnc(Nc3ccc(Oc4cccc(F)c4)c(Cl)c3)c2c1)c1ccc(CN2CCOCC2)cc1	-3.45% (active)
O=C1/C(=C/c2ccc(O)cc2)COc2ccc(-c3ccccc3)cc21	-22.5% (active)
CCCCc1ccc(Nc2nnc(SCC(=O)NC(=O)NCC)s2)cc1	100%
Fc1ccccc1CSc1ncnc2nc[nH]c12	92.3%
COc1ccc(-c2cnnc3c(-c4cccc(C(F)(F)F)c4)cnn23)cc1	89.2%
CC(=O)Nc1ccc(C(=O)Nc2cc(-c3ccccc3)ccc2N)cc1	64.8%
Cc1ccc(C2CC(c3cccc(Nc4ccncc4)c3)=NN2c2ccc(Cl)cc2)cc1 (stereo not drawn)	-32.8% (active)

Compound	growth
CC(C)[N+](C)(CCOC(COc1ccccc1)COc1ccccc1)C(C)C	98.2%
FC(F)(F)c1cccc(Oc2ccc(Nc3ncnc4ccc(OCCCN5CCOCC5)cc34)cc2Cl)c1	34.3%
COc1ccc(/C=C2\COc3ccc(-c4ccccc4)cc3C2=O)cc1O	-18.2% (active)
Cc1ccccc1-c1cc(Cc2ccc(F)cc2)c(=O)[nH]n1	58.1%
CC(=O)N1N=C(c2cccc(Nc3ccncc3)c2)CC1c1ccccc1 (stereo not drawn)	81.4%
COc1cccc(/C=C2\COc3ccc(-c4ccccc4)cc3C2=O)c1	-28.2% (active)
O=C1NC(=S)NC(=O)C1=Cc1cccc(C=C2C(=O)NC(=S)NC2=O)c1	102%
Cc1ccc(/C=C/C(=O)c2ccc(N)cc2)c(C)c1	-41.1% (active)
FC(F)(F)Oc1cccc(-c2cc(NCCCCCCNc3cc(-c4cccc(OC(F)(F)F)c4)nc4ccc(N5CCCC5)cc34)c3cc(N4CCCC4)ccc3n2)c1	-35.6% (active)
CS(=O)(=O)c1ccc(-c2cc3c(oc2=O)-c2ccccc2OC3O)cc1 (stereo not drawn)	86.3%
O=C1c2cccnc2C(=O)c2nc3cc(N4CCN(C5CC5)CC4)ccc3nc21	26.2%
CN1CCN(CCCOc2ccc3ncnc(Nc4ccc(Oc5cccc(C(F)(F)F)c5)c(Cl)c4)c3c2)CC1	3.44% (active)
COc1cc(/C=N/NC(=O)c2ccccc2Nc2cccc(C(F)(F)F)c2)ccc1O	-76.2% (active)
COc1ccc(/C=C/C(=O)c2ccc(Nc3ncnc4ccccc34)cc2)cc1OC	48.2%
COc1cc(C2CC(c3cccc(Nc4ccncc4)c3)=NN2c2ccccc2)cc(OC)c1OC (stereo not drawn)	1.73% (active)
COc1cccc(CCC(=O)c2cc3c(N)c(C(=O)Nc4cccc(Cl)c4C)sc3nc2C)c1	16%
COc1ccc(-c2nc(N/N=C/c3ccco3)nc(N3CCOCC3)c2C#N)cc1	62.2%
COc1ccc(C(=O)c2cc3c(N)c(C(=O)Nc4cccc5ccccc45)sc3nc2C)cc1	13.8%
C#CCn1cc(C=C2C(=O)NC(=S)NC2=O)c2cc(Cl)ccc21	5.59% (active)
